# Assay results reported in PubChem BioAssay (NCI).
# This is part of a sample that, as a whole, favours compounds with a hit. Of some 83,000 tested, about 20% had one in any assay.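 Compound tested at a single concentration for 48 hours in 96-well plates; a percent growth value below 10 was scored as active.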 Unmarked numbers belong to inactive results. Calls of active or inactive are those of the source.
# Legend:
# Assay in all cases: NCI-60 one-dose screen, 48 h (100 = growth as untreated, 0 = no growth, -100 = all killed)
# Details in all cases: 10 µM unless noted
# [1] = tested on: NCI-H23 lung
# [2] = tested on: NCI-H226 lung
# [3] = tested on: NCI-H322M lung
# [4] = tested on: HOP-62 NSCLC
# [5] = tested on: NCI-H460 lung
# [6] = tested on: 786-0 renal
# [7] = tested on: MDA-MB-231 breast
# [8] = tested on: SF-268 CNS
# [9] = tested on: SF-539 CNS
# [10] = tested on: U251 CNS
# [11] = tested on: UACC-62 melanoma
# [12] = tested on: SK-MEL-28 melanoma
# [13] = tested on: SN12C renal
# [14] = tested on: UO-31 renal
# [15] = tested on: OVCAR-8 ovarian
# [16] = tested on: OVCAR-3 ovarian
# [17] = tested on: MDA-MB-435 melanoma
# [18] = tested on: SW-620 colon
# [19] = tested on: MCF7 breast
# [20] = tested on: KM12 colon
Structure (SMILES),growth [1] [%],growth [2],growth [3] [%],growth [4] [%],growth [5],growth [6] [%],growth [7] [%],growth [8] [%],growth [9],growth [10] [%],growth [11] [%],growth [12] [%],growth [13] [%],growth [14] [%],growth [15] [%],growth [16],growth [17],growth [18] [%],growth [19],growth [20] [%]
CC(=O)[O][Hg][c]1nc2c(c(=O)n(C)c(=O)n2C)n1C,106,108%,95.7,120,98.8%,102,102,110,104%,88.3,96.3,90.1,104,104,95.2,110%,92.4%,71.1,73.3%,96.6
C[C@]12CC[C@@H]3c4ccc(OC(=O)Cc5ccc(N(CCCl)CCCl)cc5)cc4CC[C@H]3[C@@H]1CC[C@@H]2OC(=O)Cc1ccc(N(CCCl)CCCl)cc1,119,92.6%,100,110,125%,110,102,108,103%,107,88,117,92.3,82.7,109,109%,112%,103,120%,111
NC(=O)NC(=O)CI,95.5,95.1%,119,109,106%,88,94.9,101,109%,94.7,86.7,89.5,85,,101,102%,98.2%,27.6,94.3%,107
CC1(C)N=C(N)N=C(N)N1c1ccc(CNC(=O)Nc2ccc(S(=O)(=O)F)c(Cl)c2)c(Cl)c1,31.1,83.8%,46,29.4,7.59% (active),30.8,60.8,26.5,24.9%,11.3,23.9,48.6,17,88.2,25.4,48.9%,13.5%,12.5,1.42% (active),21.2
O=C1C=CC(=O)C2C1C1(Cl)C(Cl)=C(Cl)C2(Cl)C1(Cl)Cl (centres undefined),58,56.9%,77.2,63.5,57.5%,73.9,44.8,47.6,62.5%,60.8,46.1,67.7,67.3,44.9,74.3,44.3%,3.15% (active),64.7,47%,38.9
C=CC(=O)NC(O)C(Cl)(Cl)Cl (centres undefined),105,112%,85,104,110%,95.2,115,104,102%,102,101,103,109,94.9,108,105%,105%,111,105%,106
COc1ccc(-c2ccc(OC)c(OC)c2OC)cc1,46.1,86.7%,36,26.9,12%,21.3,43.8,51.5,3.98% (active),22.9,34.4,49.6,42.3,39.4,21.7,-25% (active),-24% (active),11.6,19.3%,29.2
Cc1cc(N(CCCl)CCCl)ccc1C=Nc1ccc2ccccc2c1,60.8,-49.7% (active),103,42.7,26%,75.5,92,72.3,69%,63,28.4,102,49.7,50.8,72.7,85.7%,90.6%,84.9,40%,87.6
